Screening data: PubChem, several laboratories
Sampled rows, rich in hits. Any-hit rate of the full collection: about 0.51%.
E coli growth-1 – inhibitors of Escherichia coli growth; OD600, 23 h; stronger effect = lower value; OD600 absorbance (test concentration not listed); hit rate 0.21% among 330,000; AID 1053175;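 active = OD600 absorbance below the run mean of sample wells minus 3.6 SD, in any replicate, cut at about 0.56 in these data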
AddAB inh – less growth of phage-infected E. coli with AddAB. E. coli expressing H. pylori AddAB, absorbance growth. hit rate 0.29% among 330,000. AID 435030. inhibition, % at 11.9 µM; in the data active = inhibition above about 12%;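 also: 0% = vehicle wells of infected cells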
Tat transport – blocks Tat-dependent protein export in E. coli | hit rate 0.036% among 340,000 | inhibition, % at 10 µM | E. coli MC4100 TorA-mCherry Tat export, fluorescence;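 active = mean replicate inhibition at least 50% and at least half of replicates individually reaching 50%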;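 also: exported cargo escapes ClpAP degradation while cytoplasmic cargo is degraded and loses fluorescence; 0% = median of neutral control wells and 100% = median of NaSCN control wells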
phage Ecoli inh – E. coli growth loss with phage present | growth absorbance | inhibition, % at 11.9 µM | hit rate 0.26% among 360,000 | AID 651602; in the data active = inhibition above about 11%
E coli growth-2 – counter-screen for AddAB inhibitors: E. coli growth inhibition; inhibition, % at 11.9 µM; hit rate 0.27% among 330,000; E. coli V3065 growth, OD600 absorbance, 18 h;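 active = inhibition above the campaign's mean inhibition across all tested compounds plus 3 SD, cut at about 9.9% in these data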;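 also: uninfected addAB+ strain grown without phage in ampicillin broth; 0% = DMSO wells and 100% = ciprofloxacin 0.95 µg/ml wells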
AddAB confirm – growth loss of T4-infected E. coli expressing H. pylori AddAB, confirmed | shares compounds with AddAB inh | E. coli V3065 expressing H. pylori AddAB, T4 phage, OD; T4 phage with gene 2 nonsense mutations | inhibition, % at 11.9 µM | hit rate 64% among 880;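 active = mean inhibition above a set limit taken from the earlier primary screen, cut at about 13% in these data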;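 also: higher means less bacterial growth since AddAB block lets phage replicate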
RecBCD counter – counter-screen: growth loss of RecBCD+ E. coli with mutant T4 phage; shares compounds with AddAB inh; E. coli V66 + mutant T4 phage, OD growth; inhibition, % at 11.9 µM; AID 488955; hit rate 73% among 880;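 active = mean inhibition above the mean of solvent-only control wells plus 3 SD, cut at about 4% in these data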;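 also: optical density read after an 18 h incubation at 37 °C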
Bact viability – counter-screen for AddAB inhibitors: inhibitors of bacterial viability; inhibition, % at 11.9 µM; shares compounds with AddAB inh; hit rate 35% among 880; absorbance (AddAB counterscreen); AID 488956; in the data active = inhibition above about 25%
Numbers without * were called inactive.

For Cc1cc(N(C)N=Cc2ccccc2O)nc(-c2ccccc2O)n1 the results were E coli growth-1 0.7.
O=C1C2CCCN2C(c2ccccc2)N1c1cccc(Cl)c1 (stereo not given) was read as E coli growth-1 0.65, AddAB inh 119*, Tat transport 2, phage Ecoli inh 2, E coli growth-2 1, AddAB confirm -3, RecBCD counter 0 and Bact viability -3.
For O=C(O)CC(Cc1ccc(Cl)cc1)C(=O)Nc1ccc([N+](=O)[O-])cc1 (stereo not given) the results were E coli growth-1 0.69, AddAB inh 2, Tat transport 5, phage Ecoli inh 4 and E coli growth-2 0.
Screening O=[N+]([O-])c1ccc(NC(=S)NCCc2ccccc2)cc1 returned E coli growth-1 0.59, AddAB inh 8, Tat transport -3, phage Ecoli inh 8 and E coli growth-2 6.
Cc1cc(N/N=C/c2ccc(O)cc2O)nc(-c2ccccc2O)n1 was read as AddAB inh 14*, Tat transport 1, E coli growth-2 4, AddAB confirm 17*, RecBCD counter 7.1* and Bact viability 9.
For O=C(CNC(=S)N(CCCN1CCOCC1)Cc1cccs1)NCCN1CCOCC1 the results were E coli growth-1 0.67, AddAB inh 5, Tat transport -3, phage Ecoli inh 2 and E coli growth-2 2.
`COc1ccc(C2=NS(=O)(=O)N(C)C(C(=O)NCc3ccco3)=C2)cc1OC` gave E coli growth-1 0.66, AddAB inh -2, Tat transport -8, phage Ecoli inh 2 and E coli growth-2 -3.
`CC1CCCCN1Cc1nc2c(c(=O)n(C)c(=O)n2C)n1Cc1c(F)cccc1Cl` (stereo not given) gave E coli growth-1 0.72, AddAB inh 35*, Tat transport 0, E coli growth-2 25*, AddAB confirm -5, RecBCD counter -1 and Bact viability -3.
For O=[N+]([O-])c1ccc(/C=N\NS(=O)(=O)c2ccc(F)cc2)o1 the results were AddAB inh 93*, Tat transport -9, phage Ecoli inh 11, E coli growth-2 20*, AddAB confirm 99*, RecBCD counter 8.0* and Bact viability 54*.
Screening CC(=NNC(=O)c1ccccc1Cl)c1ccccn1 returned E coli growth-1 0.63.
Screening COc1ccc(CCNC(=O)c2ccc(CN3CCC(Cc4ccccc4)CC3)cc2)cc1OC returned E coli growth-1 0.68, AddAB inh 14*, Tat transport -4, phage Ecoli inh 4, E coli growth-2 4, AddAB confirm 3, RecBCD counter 3 and Bact viability 2.
`COc1cc2cccc(OC)c(=O)c2c(OC)c1OC` gave E coli growth-1 0.74, AddAB inh 4, Tat transport -4, phage Ecoli inh 1 and E coli growth-2 4.
Screening COc1cc(NC(=O)c2cc(C3CC3)on2)c(OC)cc1Cl returned E coli growth-1 0.76, AddAB inh 98*, Tat transport 7, phage Ecoli inh -1, E coli growth-2 77*, AddAB confirm -2, RecBCD counter 2 and Bact viability 0.
COc1ccc(C=C2Oc3ccccc3C2=O)cc1 was read as E coli growth-1 0.67.
CCOc1cc(N)c(Cl)cc1C(=O)NCC1CN(Cc2ccc(F)cc2)CCO1 (stereo not given) was read as E coli growth-1 0.064*, AddAB inh 99*, Tat transport 3, phage Ecoli inh 5, E coli growth-2 93*, AddAB confirm 101*, RecBCD counter 12* and Bact viability 98*.
For Cc1cc(C)c2c(NC(N)=S)n[nH]c2n1 the results were E coli growth-1 0.72, AddAB inh 1, Tat transport -2, phage Ecoli inh 3 and E coli growth-2 -1.
For CC1CN(C(C)CO)C(=O)c2cc(NC(=O)Cn3cnnn3)ccc2OC1CN(C)Cc1ccc(Oc2ccccc2)cc1 (stereo not given) the results were E coli growth-1 0.71.
